# Measured values from PubChem BioAssay (EPA / NIEHS).
# Values joined by “and” are separate entries in the source; they are usually repeats but may differ in a detail not shown here. Identical values can stand only once. Records with an inconclusive call do not appear. Active and inactive are the calls of the source. The calls were made as follows: active = hit-call score of the fitted dose curve at least 0.9, where 1 is the maximum; inconclusive = response in the unintended direction; inactive = score below 0.9.
# How the values were obtained:
# [1] = molecular target: Sodium channel protein type 1 subunit alpha (Rattus norvegicus) (UniProt P04774); experiment: NVS_IC_rNaCh_site2: NovaScreen (NVS) Ion Channel Assay for rat Sodium Channel, Site 2 (NaCh) (AID 2283322);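 also: hit means loss of radioligand binding signal relative to DMSO so AC50 marks displacement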
# Method in brief: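 Membranes: rat forebrain. Format: competitive radioligand displacement, filter separation, scintillation readout, 1 h exposure. Primary screen in duplicate at 25 uM; actives retested in concentration series.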
# [2] = molecular target: human Peripheral-type Benzodiazepine Receptor (PBR), TSPO (gene 706) (UniProt P30536); experiment: NVS_MP_hPBR: NovaScreen (NVS) Membrane Protein Assay for human Peripheral-type Benzodiazepine Receptor (PBR) (AID 2283331);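 also: hits reduce radioligand binding relative to DMSO baseline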
# Sequence of human Peripheral-type Benzodiazepine Receptor (PBR), TSPO (gene 706) (P30536 whole entry, looked up): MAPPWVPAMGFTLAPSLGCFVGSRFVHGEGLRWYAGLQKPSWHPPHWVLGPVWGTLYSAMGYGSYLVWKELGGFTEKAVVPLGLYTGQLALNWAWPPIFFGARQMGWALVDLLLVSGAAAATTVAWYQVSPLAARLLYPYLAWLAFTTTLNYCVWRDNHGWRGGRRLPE
# Method in brief: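 Radioligand displacement on human colonic cell membranes, 1 h incubation; bound radioactivity by filtration and scintillation counting. Primary screen in duplicate at 25 uM single concentration, actives followed up in concentration series; loss of binding versus DMSO.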
# [3] = molecular target: rat Thyrotropin Releasing Hormone Receptor (TRH), Trhr (gene 25570) (UniProt Q01717); experiment: NVS_GPCR_rTRH: NovaScreen (NVS) G Protein-Coupled Receptor Assay for rat Thyrotropin Releasing Hormone Receptor (TRH) (AID 2283329);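 also: hit means lower bound tracer signal versus DMSO baseline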
# Sequence of rat Thyrotropin Releasing Hormone Receptor (TRH), Trhr (gene 25570) (Q01717 whole entry, looked up): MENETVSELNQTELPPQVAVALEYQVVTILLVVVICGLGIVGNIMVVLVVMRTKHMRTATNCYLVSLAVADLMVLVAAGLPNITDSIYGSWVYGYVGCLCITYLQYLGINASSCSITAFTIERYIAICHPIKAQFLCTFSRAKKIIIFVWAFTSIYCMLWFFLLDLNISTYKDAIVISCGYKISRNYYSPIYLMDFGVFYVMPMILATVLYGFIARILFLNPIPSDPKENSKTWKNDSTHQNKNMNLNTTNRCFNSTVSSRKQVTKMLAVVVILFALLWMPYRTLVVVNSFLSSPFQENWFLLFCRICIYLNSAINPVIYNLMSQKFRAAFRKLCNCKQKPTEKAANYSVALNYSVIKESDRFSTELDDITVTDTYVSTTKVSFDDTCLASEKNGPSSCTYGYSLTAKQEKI
# Method in brief: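 Test compounds are screened at 25 uM in duplicate against radioligand binding in rat forebrain membranes, with active pairs followed up over a concentration range. Detection uses filter-based radiodetection after a 4 h exposure.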
# NCBI gene 24521 = experiment: NVS_IC_rKATPCh: NovaScreen (NVS) Ion Channel Assay for rat Potassium Channel, ATP-Sensitive (KATPCh) (AID 2283319)
# Method in brief: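 Rat cortical membranes; radioligand binding at ATP-sensitive K channel site, filter-based scintillation counting 2 h after dosing. Single-point duplicate screen at 25 uM, hits rerun in concentration-response up to 50 uM; loss of signal versus DMSO.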
# [4] = molecular target: rat Gamma-Aminobutyric Acid Type A Receptor, Non-Selective (GABAR-NonSelective), Gabra1 (gene 29705) (UniProt P62813); experiment: NVS_LGIC_rGABAR_NonSelective: NovaScreen (NVS) Ligand-Gated Ion Channel Assay for rat Gamma-Aminobutyric Acid Type A Receptor, Non-Selective (GABAR-NonSelective) (AID 2283326)
# Sequence of rat Gamma-Aminobutyric Acid Type A Receptor, Non-Selective (GABAR-NonSelective), Gabra1 (gene 29705) (P62813 whole entry, looked up): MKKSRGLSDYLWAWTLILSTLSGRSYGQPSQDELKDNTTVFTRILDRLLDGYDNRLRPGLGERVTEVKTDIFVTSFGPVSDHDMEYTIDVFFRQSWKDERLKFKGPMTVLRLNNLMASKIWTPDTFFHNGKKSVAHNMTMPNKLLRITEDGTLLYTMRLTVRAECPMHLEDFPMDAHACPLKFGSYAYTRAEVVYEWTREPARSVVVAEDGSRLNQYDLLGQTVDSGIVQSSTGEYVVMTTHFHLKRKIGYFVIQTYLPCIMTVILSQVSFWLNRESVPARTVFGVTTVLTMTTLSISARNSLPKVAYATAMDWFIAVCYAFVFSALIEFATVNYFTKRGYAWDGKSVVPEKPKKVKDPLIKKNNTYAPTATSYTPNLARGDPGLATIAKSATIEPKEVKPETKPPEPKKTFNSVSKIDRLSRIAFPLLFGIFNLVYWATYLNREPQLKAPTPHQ
# Method in brief: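 Radioligand displacement on rat whole-brain extract, 1 h, filter scintillation readout; signal loss fitted versus DMSO. Primary screen in duplicate at 25 uM; hits (e.g. ≥30% inhibition) retested in concentration-response up to 50 uM.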
# [5] = molecular target: rat Opioid Receptor, Non-selective Binding, Oprm1 (gene 25601) (UniProt P33535); experiment: NVS_GPCR_rOpiate_NonSelective: NovaScreen (NVS) G Protein-Coupled Receptor Assay for rat Opioid Receptor, Non-selective Binding (AID 2283318)
# Sequence of rat Opioid Receptor, Non-selective Binding, Oprm1 (gene 25601) (P33535 whole entry, looked up): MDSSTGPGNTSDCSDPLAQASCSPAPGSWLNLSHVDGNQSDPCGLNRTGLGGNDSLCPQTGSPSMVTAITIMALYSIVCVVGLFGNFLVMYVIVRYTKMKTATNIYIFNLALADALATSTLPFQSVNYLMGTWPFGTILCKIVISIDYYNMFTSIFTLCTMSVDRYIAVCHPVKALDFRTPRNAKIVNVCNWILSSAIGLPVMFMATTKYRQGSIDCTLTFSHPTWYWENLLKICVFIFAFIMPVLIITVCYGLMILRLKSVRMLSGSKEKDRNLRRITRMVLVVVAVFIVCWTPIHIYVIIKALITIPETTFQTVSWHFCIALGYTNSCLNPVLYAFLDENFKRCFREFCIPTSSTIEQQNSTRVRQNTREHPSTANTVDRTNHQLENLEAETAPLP
# Method in brief: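 Rat forebrain membranes, cell-free radioligand binding with filter-based scintillation counting, read 1.5 h after dosing. Primary screen in duplicate at 25 uM; actives retested in concentration series. Loss of signal versus DMSO baseline scored.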
# [6] = molecular target: human Serotonin, 5-Hydroxytryptamine Receptor 3 (5HT3), HTR3A (gene 3359) (UniProt P46098); experiment: NVS_LGIC_h5HT3: NovaScreen (NVS) Ligand-Gated Ion Channel Assay for human Serotonin, 5-Hydroxytryptamine Receptor 3 (5HT3) (AID 2283325)
# Sequence of human Serotonin, 5-Hydroxytryptamine Receptor 3 (5HT3), HTR3A (gene 3359) (P46098 whole entry, looked up): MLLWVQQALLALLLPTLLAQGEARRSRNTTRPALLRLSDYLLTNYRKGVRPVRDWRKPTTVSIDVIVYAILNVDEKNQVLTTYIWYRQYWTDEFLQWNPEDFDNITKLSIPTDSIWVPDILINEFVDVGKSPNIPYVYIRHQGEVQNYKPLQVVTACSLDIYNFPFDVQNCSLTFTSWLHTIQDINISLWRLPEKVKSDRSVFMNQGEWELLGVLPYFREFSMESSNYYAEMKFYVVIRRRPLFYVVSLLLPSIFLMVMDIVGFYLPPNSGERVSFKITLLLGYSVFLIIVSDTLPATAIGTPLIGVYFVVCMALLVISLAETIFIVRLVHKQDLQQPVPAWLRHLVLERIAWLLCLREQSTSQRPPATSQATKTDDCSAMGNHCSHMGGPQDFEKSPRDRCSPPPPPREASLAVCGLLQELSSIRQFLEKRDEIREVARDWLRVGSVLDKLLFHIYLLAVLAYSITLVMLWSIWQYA
# Method in brief: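 Radioligand displacement binding to human 5-HT3 from HEK293 membranes, read by filter-based scintillation counting after 1 h. Screen at 25 uM in duplicate; chemicals passing threshold were retested in concentration-response up to 50 uM.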
compound,measurement,setting,value
CN(C)c1ccc(C(=C2C=CC(=[N+](C)C)C=C2)c2ccccc2)cc1,AC50,[1],860 nM (active) and 5.04 µM (active)
same,AC50,[2],1.29 µM (active) and 1.63 µM (active)
CC(C)c1c(C(=O)Nc2ccccc2)c(-c2ccccc2)c(-c2ccc(F)cc2)n1CC[C@@H](O)C[C@@H](O)CC(=O)O,AC50,[2],11.2 µM (active)
Cc1cc(C(=C2C=CC(=Nc3ccc(S(=O)(=O)O)cc3)C=C2)c2ccc(Nc3ccc(S(=O)(=O)O)cc3)cc2)cc(S(=O)(=O)O)c1N,outcome,[3],inactive
CCOC(=O)CN[C@@H](C(=O)N1CC[C@H]1C(=O)NCc1ccc(/C(N)=N/O)cc1)C1CCCCC1,AC50,[1],0.00287 µM (active)
same,AC50,[2],1.25 µM (active)
CCCCc1ccc2ccccc2c1S(=O)(=O)O,outcome,[3],inactive
CCCCCCCCCCCCOS(=O)(=O)O,outcome,NCBI gene 24521,inactive
same,AC50,[4],5.96 µM (active)
CCCCCCCCCCCCCCCCCC[N+](C)(C)Cc1ccccc1,outcome,[1],inactive
same,outcome,[2],inactive
COc1cc([N+](=O)[O-])ccc1N,outcome,[3],inactive
C/C=C/C(=O)C1=C(C)CCCC1(C)C,AC50,[2],10.8 µM (active)
CN(C)CCOC(c1ccccc1)c1ccccc1,AC50,[5],7 µM (active)
same,AC50,[1],3.25 µM (active)
O=C(NCc1ncc(C(F)(F)F)cc1Cl)c1c(Cl)cccc1Cl,AC50,[2],0.00396 µM (active)
CCc1cccc(CC)c1N(COC)C(=O)CS(=O)(=O)O,outcome,[1],inactive
N=C(N)c1ccc(OCCCCCOc2ccc(C(=N)N)cc2)cc1,AC50,[5],5.6 µM (active)
same,outcome,NCBI gene 24521,inactive
same,AC50,[1],16.1 µM (active)
same,outcome,[4],inactive
CCCCC(CC)C(=O)O (stereo not drawn),outcome,[6],inactive
O=C(O)c1cccc(C(=O)O)n1,outcome,[3],inactive
